Where “and” joins values, the source holds several entries; their conditions need not be identical. Equal entries are not always repeated. Among all 130,000 compounds or so, about 230 (0.18%) were called active.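 The calls were made as follows: active = inhibition of cGAS enzyme activity at or above 60%; inactive = the rest.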 Shown is part of a subset that was picked to be rich in actives.
Target: Cyclic GMP-AMP synthase (Mus musculus) (UniProt Q8C6L5)
Experiment: inhibitors of Mus musculus cyclic GMP-AMP synthase, initial high-throughput assay, cell-free, RapidFire MS (AID 1259397);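 also: enzyme stimulated by 45 bp dsDNA with ATP and GTP substrates; cGAMP share of summed cGAMP plus half ATP and half GTP signals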
Details: recombinant mouse cGAS, cGAMP by RapidFire MS; at 12.5 µM; hits give high values

Chain of Cyclic GMP-AMP synthase (Mus musculus) (Q8C6L5 whole entry, looked up): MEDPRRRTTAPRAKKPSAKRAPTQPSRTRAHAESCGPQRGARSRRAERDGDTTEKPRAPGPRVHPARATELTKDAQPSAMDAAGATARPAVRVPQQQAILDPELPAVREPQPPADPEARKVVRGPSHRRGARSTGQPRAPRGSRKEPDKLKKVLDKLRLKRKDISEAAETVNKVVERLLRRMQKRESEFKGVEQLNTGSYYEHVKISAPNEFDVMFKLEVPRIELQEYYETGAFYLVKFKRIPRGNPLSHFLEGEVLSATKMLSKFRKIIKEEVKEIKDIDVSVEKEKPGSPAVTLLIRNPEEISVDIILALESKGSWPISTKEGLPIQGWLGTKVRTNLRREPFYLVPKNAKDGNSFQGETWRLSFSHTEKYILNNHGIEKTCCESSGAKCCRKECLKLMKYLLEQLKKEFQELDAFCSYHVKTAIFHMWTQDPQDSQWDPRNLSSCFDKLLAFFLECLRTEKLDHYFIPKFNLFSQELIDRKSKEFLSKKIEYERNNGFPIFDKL

inhibition, inactive:
COC(=O)Cn1nc([N+](=O)[O-])n(CC(=O)OC)c1=O -9.81%
O=C(CCn1cnc2ccccc2c1=O)Nc1cc2c(cc1Br)OCCO2 -1.61%
COc1cc2c(cc1CNC1CCN(Cc3ccccc3)C1)OC(C)C2 (stereo unspecified) -13.3%
COc1ccc(NC(=O)CCC2CCN(Cc3ccc(SC)cc3)CC2)c(OC)c1 -5.25%
CCOc1ccc(CNC(=O)Cc2sc(=S)[nH]c2C)cc1F -6.57%
NC(=O)c1cc(NC(=O)N2CCCCCC2c2ccco2)ccc1F (stereo unspecified) -5.95%
CC(=O)NN=C1CCCc2c(C)cc(C)cc21 23.5%
N#Cc1ccc(F)c(COC(=O)c2cncc(Br)c2)c1 6.6%
CN=c1scc(-c2ccc(Br)cc2)n1N=Cc1cc(OC)c(OC)c(OC)c1 -11.7%
Fc1ccc(-c2[nH]ncc2CNCc2ccc(OC(F)(F)F)cc2)c(F)c1 -8.38%
CC(C)c1cc(C2CCN(C(=O)CN3CCOC3=O)CC2)[nH]n1 -25.2%
CC(C)(C)n1ncc2c(=O)n(NC(=O)c3ccc(C(F)(F)F)cc3)cnc21 -4.85%
Cc1cnn(CC2CCN(C(=O)c3ccccc3C3CCNC3)CC2)c1 (stereo unspecified) 3.82%
O=C(NCC1(c2ccc(F)cc2)CCCC1)C1CCN(C(=O)C2CC2)CC1 0.199%
OCC1(Cc2ccccc2Cl)CCN(C2CCN(c3ccccc3)CC2)CC1 -7.34%
COc1ccc(-n2c(C)nc3ccc(NC(=O)Nc4ccc(C)cc4C)cc3c2=O)cc1 -11.4%
Cc1cc(C)n(CCNC(=O)CN2CCN(c3ccc4c(c3)OCCO4)C2=O)n1 -5.72%
Cc1ccc(-c2nc(CCNC(=O)c3cccc(C)c3)cs2)cc1 5.19%
COc1ccc(OC)c(C2CCCN2Cn2nc(-c3ccccc3F)n(C)c2=S)c1 (stereo unspecified) -6.22%
COc1ccc(CC(=O)OCc2cc(-c3ccc4c(c3)OCO4)on2)cc1OC -7.02%
CCO[C@H]1COC[C@@H]1NCC(=O)Nc1ccc(Cl)c(OC)c1 -5.39%
Cc1cn2c3c(=O)n(CCc4ccccc4)c(=O)n(C)c3nc2n1CCOCCO -7.78%
CCCn1c(=O)c2c(nc3n2CCN3c2cc(C)ccc2C)n(C)c1=O -2.17%
Cc1nc2ccc(C(=O)N3CCC4(CC3)Nc3ccccc3C(=O)N4CCO)cc2[nH]1 -0.499%
CN(Cc1nc(-c2ccc(Br)s2)no1)c1nccs1 -1.14%
Cc1noc(C)c1C(=O)N1CCC1(C)C(=O)NS(=O)(=O)c1ccc(C#N)cc1 (stereo unspecified) -9.56%
CCN(Cc1ccncc1)C(=O)C1CCC(=O)N(Cc2ccccn2)C1 (stereo unspecified) -3.05%
CS(=O)(=O)Cc1nc(-c2cc3c(cc2F)NC(=O)CC3)cs1 -12.8%
CCN(CC(=O)NC(C)(C)C)c1cc(Cl)nc(N)n1 -6.72%
N#Cc1ccc(C2=CSC3=NS(=O)(=O)CCN23)cc1 -8.31%
CN(C(=O)c1ccc(=O)[nH]n1)C1c2ccccc2-c2ccccc21 -2.89% and -15.8%
COC(=O)NC(C)C(=O)NCc1cccnc1Oc1c(C)cccc1C (stereo unspecified) -19.5%
C=CCN(CC=C)C(=O)CSc1nc2scc(-c3ccc(F)cc3)c2c(=O)n1C 11.1%
Cc1ccc(NC(=O)CN2CCCN(c3ccc(C(F)(F)F)cn3)CC2)cc1 -2.92%
CC(C)c1ccc2c(c1)CCCN2C(=O)CSC1CCS(=O)(=O)C1 (stereo unspecified) -7.34%
CN(C)c1ccc(N2CC(=O)C(c3nc(-c4cccc(Cl)c4)cs3)C2=N)cc1 (stereo unspecified) -4.69%
CCC(C(=O)N1CC=CCC1)n1cc(C(C)=O)c2ccccc21 (stereo unspecified) -14.3%
CCCCN(CCCC)C(=O)c1[nH]c(C)c(C(C)=O)c1C -6.21%
O=C(CCSCc1ccccn1)NCc1ccc(Br)s1 7.74%
Cn1c(=O)c2c(nc(CN3CCCCC3)n2Cc2cccc3ccccc23)n(C)c1=O -3.06%
CC(N)=C(C#N)C(=O)COC(=O)c1ccc([N+](=O)[O-])o1 -1.77%
Cc1ccc(C)c(CNc2cccc(C(=O)N3CCC(O)CC3)c2)c1 -8.84%
CCc1ccc(C(=O)NNC(=S)Nc2sc(CC)cc2C(=O)OC)s1 -2.22%
CCOc1cn2c(cc1=O)C(=O)N(CCNC(=O)c1ccc(C)cc1)CC2 -4.57%
O=C(CSc1nnc(-c2ccco2)o1)NC1CC1 -7.76%
CN1CCN(c2ccc(NC(=O)c3cccs3)c(C(F)(F)F)c2)CC1 -17.2%
CC(C(=O)N1CCCC1)N1CCOC(CN(C)C)C1 (stereo unspecified) -1.48%
CC(C)C(NC(=O)c1ccco1)C(=O)N1CC(C)(C)C1(C)C (stereo unspecified) -1.92%
OC(c1ccc(Cl)c(F)c1)c1ncc(-c2ccccc2Cl)[nH]1 (stereo unspecified) -1.95%
N#Cc1cccc(CN2CCN3C(C(=O)NCCCc4ccccc4)=COC3=NC2=O)c1 -8.68%
C=C(C)Cn1c(N2CCN(Cc3cccc(C)c3)CC2)nc2c1c(=O)[nH]c(=O)n2C -6.09%
COc1ccc2c(c1)CCc1cc(C(=O)NC(C)c3c(C)nn(C)c3C)sc1-2 (stereo unspecified) 0.0306%
COc1ccccc1CCc1nnc(CCC(=O)NC(C)CCn2cccn2)o1 (stereo unspecified) 2.62%
CC(Cn1ccnc1)NS(=O)(=O)c1ccccc1 (stereo unspecified) -2.43%
COc1cccc(N2C[C@@H]3C[C@@H](c4cccs4)N4CCC[C@@]34C2=O)c1 -6.87%
Cc1ccc(C(=O)NCC(NC(=O)c2ccc(C)nc2)C(C)C)cn1 (stereo unspecified) 3.43%
O=C1N(CCCc2ccccc2)CCCC12CCN(c1cnccn1)C2 (stereo unspecified) -11%
COC(=O)CCC(=O)N1CCCC(C(=O)c2ccc(-c3ccccc3)cc2)C1 (stereo unspecified) -2.49%
CC1=C(C(=O)N2CCC(N3CCC(C(=O)NCC4CCCO4)CC3)CC2)OCCO1 (stereo unspecified) -2.1%
CCn1nc(C(=O)NNC(=O)c2c(C)noc2C)c2ccccc2c1=O -0.0832%
CC1CN(Cc2ccccc2F)CCO1 (stereo unspecified) -0.301%
O=C1NC(=O)C(=Cc2ccc(C(=O)O)cc2)S1 35.6%
CCc1ccc2oc3c(c(=O)c2c1)C(c1cccc([N+](=O)[O-])c1)N(c1cc(C)on1)C3=O (stereo unspecified) -10.5%
CN(C)/C=C(\C(=O)c1ccc(Cl)c(Cl)c1)c1nnnn1-c1ccccc1 -2.94%
Cc1cc(C)n(C(=O)C(C)n2cc([N+](=O)[O-])cn2)n1 (stereo unspecified) -19.7%
CCn1ccc(C(=O)NCc2cccnc2Oc2ccc(C)nc2)n1 4.9%
COc1ccc(NC(C)=O)cc1S(=O)(=O)Oc1ccc2c(c1)CCC2 -14.7%
Cc1cc2nc(N(CCN3CCOCC3)C(=O)C3COc4ccccc4O3)sc2cc1C (stereo unspecified) -7.12%
O=C(CC1CSc2nccc(=O)n21)Nc1ccc(Oc2ccccc2)cc1 (stereo unspecified) -4.45%
Cc1noc(CNC(=O)C2CC(=O)N(CC(F)(F)F)C2)n1 (stereo unspecified) 1.05%
CN1C(=O)Cc2cc(-c3csc(CCN4CCCCC4)n3)ccc21 -45.7%
CC(=O)Nc1ccc(Cl)c(C(=O)N(C)CCc2nc3ccccc3[nH]2)c1 -12.1%
COc1ccc(CCn2c(SCCO)nc3c2c(=O)n(C)c(=O)n3C)cc1 -8.65%
COc1ccccc1OCCCOc1ccc(Cl)cc1Cl -12.4%
CCOc1ccc(Cl)cc1S(=O)(=O)N1CCN(CCO)CC1 -1.81%
COc1ccc(C2=CCN(C(=O)c3csc(NC(C)=O)n3)CC2)cc1 -5.03%
O=C(CCn1c(=O)oc2cc(Cl)ccc21)N1CCN(c2ccccc2Cl)CC1 -7.84%
C#CC(CC)(CC)NC(=O)c1ccc(S(C)(=O)=O)cc1 1.64%
CC(C)(C)SCCNC(=O)CN(c1ccc(Cl)cc1Cl)S(=O)(=O)c1ccccc1 -1.39%
Cc1ncc(-c2c(-c3ccccc3)ncn2Cc2csc(N)n2)[nH]1 -18.8%
CC(C)Nc1ncc(C(=O)N(Cc2ccco2)C(C)C(C)C)cn1 (stereo unspecified) -1.04%
Cc1ccc(NC(=O)C(C)N2CCCC(C(F)(F)F)C2)cc1 (stereo unspecified) -5.21%
N#CC(Cc1ccccc1)NC(=O)/C=C/c1ccccc1Br (stereo unspecified) 8.15%
COc1ccc(-c2csc(=Nc3cc(OC)cc(OC)c3)n2NC(=O)C(C)Oc2ccc(Cl)cc2C)cc1 (stereo unspecified) 1.02%
CCCOc1ccc(C(=O)NNC(=O)c2ccc[nH]c2=O)cc1 2.97%
CCC(CC)S(=O)(=O)NC(=O)c1c(C)nn(CC)c1Cl -36.3%
O=C(Nc1ccc(F)cc1)Nc1ccc(OC(F)F)cc1 -13.8%
CCN(CCn1cccn1)C(=O)CC1C(=O)NCCN1C1Cc2ccccc2C1 (stereo unspecified) 3.93% and -3.95%
COc1ccc(OC)c(NC(=O)C(C)N2CCN(Cc3ccc(Cl)s3)CC2)c1 (stereo unspecified) -4.59%
CCN(Cc1ccccc1)C(=O)COC(=O)c1cccc(O)c1 5.18%
Cc1ccccc1NC(=O)Cn1cc(S(=O)(=O)c2ccc(F)cc2)c(=O)c2cc3c(cc21)OCO3 -8.2%
